Assay results reported in ChEMBL document CHEMBL3988442, “University of Dundee, Small-Polar-MMV Screening Library” (2021).
The whole screen tested about 48,000 compounds, of which about 13,000 (27%) showed an effect of 50% or more. The list shows a part of the results.

What follows are compounds tested on Wolbachia pipientis (assay: Anti-Wolbachia Cell-Based Screen). Conditions: 5 µM.
Format: functional
Design: scale not given: in the data most compounds retested in dose-response had high values

Structure (SMILES)	Percent Effect [%]
O=S(=O)(NC1=NCN(CCc2cccs2)CN1)c1ccc(F)cc1	4.244
O=C1CC2(CCN(Cc3ccc4cccc(O)c4n3)CC2)CN1	-6.934
CN(C)c1nc2c(c(NCc3nnc4n3CCCCC4)n1)CCNC2	114.9
CS(=O)(=O)CCCNc1cccc(COC2CCCCC2)c1	108.4
Cc1nc(C2CCCN(C(=O)c3cc(Cl)c[nH]3)C2)no1 (centres undefined)	0.9971
O=C(c1ccncn1)N1CCO[C@H]2[C@@H](OCc3cccnc3)CC[C@@H]21	-20.63
Cc1ccc(N2CCCC(NCc3ccc(C)s3)C2)nn1 (centres undefined)	102.5
O=C(c1cc(F)ccc1F)C1CCN(C(=O)c2ccco2)CC1	137.2
Cc1noc(C)c1CN(C)C(=O)c1nc(N2CCCC2)ncc1Cl	-6.035
OCCOc1ccc(NCc2cccc3cccnc23)cn1	-13.71
N#Cc1cccnc1N1CCCN(C(=O)CCn2cncn2)CC1	103.6
Cn1cc2ncn(CCNc3cccnc3)c(=O)c2n1	-8.591
O=C(NCc1cccnc1)C1=NOC2(CCN(C3CCOCC3)C2)C1 (centres undefined)	-2.233
O=C(Cc1ccc2c(c1)OCCO2)NC1CCN(CC(F)F)CC1	2.104
CC(C)OCCCNC(=O)CN(c1ccc(F)c(F)c1)S(C)(=O)=O	109.3
COc1ccc(C(=O)NCCc2nnc3ccccn23)c(OC)c1	-1.311
COC1CCCOC12CCN(C(=O)c1ccc3[nH]nnc3c1)CC2 (centres undefined)	104.9
O=C(NCN1CCc2ccccc2C1)c1cnccn1	-0.1611
O=C1C(Sc2nc(=O)ccn2C2CC2)CCN1c1ccccc1F (centres undefined)	-10.52
O=C(Nc1nc(-c2ccccc2)ns1)N1CCC(F)CC1	-10.12
CN(C)C(=O)Cc1nc(CN2CCCC2Cn2cccn2)cs1 (centres undefined)	-60.87
CC(C)(O)CCc1ccc(C(=O)NCCC2CCOC2)cc1 (centres undefined)	-23.58
Clc1ccc(OCCc2cc(C3CCN(c4ncccn4)C3)n[nH]2)cc1 (centres undefined)	119.6
CN(C)c1cc(C(=O)N2CCCCC2CNS(C)(=O)=O)ccn1 (centres undefined)	130
Cc1cccc2c(CCNC(=O)[C@H](N)c3ccccc3)c[nH]c12	-3.898
CN1CC[C@H](N(C)Cc2ccccc2)C[C@H](O)C1	67.42
COCC(=O)Nc1ccc2c(c1)C1(CCOCC1)CN2CCF.O=C(O)C(F)(F)F	107

Structure (SMILES)	Percent Effect [%]
Cn1cnc2c1C(COCc1ccccc1)N(Cc1ccccn1)CC2.O=C(O)C(F)(F)F.O=C(O)C(F)(F)F (centres undefined)	9.45
CC(C)CCn1cc(C(C(=O)O)N2CCC(c3ccncc3)CC2)cn1 (centres undefined)	105.9
CC(NC(=O)Nc1nccs1)c1ccc(S(C)(=O)=O)cc1 (centres undefined)	7.495
O=C(OCc1ccccc1)N1CC[C@H]2CC(CO)O[C@@H]2C1 (some centres undefined)	-8.669
Cc1cc(C)n2nc(CC(=O)N[C@H]3C[C@H]4CN(C)CCN4C3)nc2n1	-5.28
CCc1nc(NS(=O)(=O)c2cc(C)cc(F)c2)no1	-9.734
CCN1CCN(C2CCN(Cc3nc4ccccc4o3)CC2)C1=O	-0.2621
Cc1nc(NC(=O)OC(C)(C)C)sc1C(=O)O	0.0995
Fc1cccc(Cl)c1CN1CCn2c(nnc2C2CC2)C1	-25.63
COc1cc(Oc2ncccc2C(F)(F)F)ccc1CN1CCCC1	7.614
CC(C)C1CN(c2nccc(N)n2)CCC(=O)N1Cc1ccc(F)cc1 (centres undefined)	6.607
Cn1cc(S(=O)(=O)Nc2ccc3[nH]c(C4CCC4)nc3c2)cn1	-3.023
COCCN(C)CCN1CC2(CCN(C3CCCOC3)CC2)OC1=O (centres undefined)	-0.4921
COCCn1ccnc1C1CCCN(C(=O)c2ccccc2C#N)C1 (centres undefined)	-8.592
Cc1nc(-c2cccc(C(=O)O)c2)cc(C2CCN(C(C)C)C2)n1 (centres undefined)	-0.6305
CCc1nc2ccccc2c(=O)n1CC1(O)CCN(S(C)(=O)=O)CC1.Cl	-5.087
CCC(CO)N(CC=C(C)C)Cc1ccsc1 (centres undefined)	-1.911
Cc1ccc(-c2nnc([C@H]3CCN(C4CCC4)C3)o2)cc1	10.26
Cc1nnc(CN2CCCC2c2cccc(Br)c2)o1 (centres undefined)	20.93
COC(=O)CCN1CCC(NC(=O)OC(C)(C)C)CC1	-7.075
Cn1nc(Cn2ccnc2)c2c1CN(c1nccs1)C2.O=C(O)C(F)(F)F.O=C(O)C(F)(F)F	4.707
CNC(=O)[C@H]1C[C@@H]2CN(S(=O)(=O)c3ccc(OC)cc3)C[C@@H]2N1C.O=C(O)C(F)(F)F	-8.898
O=S(=O)(CCCn1cncn1)Cc1cccc(F)c1	2.155
CCCc1cc(=O)n(CC(N)=O)c(-n2nc(C)cc2C)n1	12.11
O=C(NCc1nnnn1-c1ccccc1)c1ccc(C2CCCO2)s1 (centres undefined)	107.3
CCc1nccn1CCCNC(=O)CN1CCN(c2ncccn2)CC1	-11.95
Cn1cc(C(=O)N2CCCC(Cc3cnccn3)C2)cn1 (centres undefined)	110.5
